Values joined by “and” are separate entries in the source; they are usually repeats but may differ in a detail not shown here. Equal entries are not always repeated. This is part of a sample that, as a whole, favours compounds with a hit. Of some 83,000 tested, about 20% had one in any assay.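 Percent growth is the endpoint: 0 to 100 indicates growth inhibition (40 means 60% inhibition), 0 means no net growth, and negative values indicate cell death.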 A number with no mark means an inactive call. Active and inactive are the calls of the source. The calls were made as follows: active = growth percent below 10; inactive = the rest.

The subject of this assay is MDA-MB-468 breast. The experiment in a line: NCI-60 one-dose screen, 48 h (100 = growth as untreated, 0 = no growth, -100 = all killed). The note with it: 10 µM unless noted.
For the molecule `COc1ccc(OC)c2c1[nH]c(=O)c1c3ncccc3cn21`, the growth is 12.2%.

In the case of `COCCNCC(O)Cn1c2ccc(Cl)cc2c2cc(Cl)ccc21` (stereo not given), the growth is -43.9% (active).

Take `N#C/C(=C\c1ccc(Br)cc1)n1nnc2ccc(F)cc21`: the growth was -9.09% (active).

In the case of `Cc1ccc(O)c(C(=O)c2ccccc2Cl)c1`, the growth was 106%.

In the case of `CCOc1cccc(Nc2nc(N)nc3[nH]c4ccc(O)cc4c23)c1`, the growth was 8.38% (active).

In the case of `O=C1/C=C/[C@@H](O)[C@@H]2C[C@@H](O)C[C@H]2/C=C/CCC[C@H]([C@@H](O)CO)O1`, the growth was -5.34% (active).

Consider `O=C(CCl)Nc1cc(O)c2c(c1)C(=O)c1cccc(O)c1C2=O`, for which the growth is -55.1% (active).

For the molecule `CC/C=C\C/C=C\C[C@H]1C/C=C2/C(=O)C=C[C@@H]2C/C=C\CCC(=O)O1`, the growth was -8.25% (active).

Regarding `O=[N+]([O-])c1ccc(-n2[nH]nnc2=S)cc1`, the growth is 123%.

As to `Nc1cc(O)cc2cccnc12`, the growth was 109%.

As for `O=C1C(Cl)=C(Nc2ccc(O)cc2)C(=O)N1Cc1ccc(Cl)cc1`, the growth is 5.88% (active).

Turning to `N#Cc1c(-c2ccc(Cl)cc2)csc1NC(=O)Nc1ccc(Cl)c(C(F)(F)F)c1`, the growth is -9.61% (active).

Regarding `O[C@@H]1CCO[C@H](c2ccc3ccccc3c2)C1`, the growth is 107%.

As to `CC(=O)[C@H]1CCC/C=C/[C@@H]2C[C@H](O)C[C@H]2[C@H](O)/C=C/C(=O)O1`, the growth is -34.9% (active).

For `CC1(C)CC[C@]2(CO)CC[C@]3(C)C(=CC[C@@H]4[C@@]5(C)CCNCC(C)(C)[C@@H]5CC[C@]43C)[C@@H]2C1`, the growth was -33.1% (active).

`O=C(c1c[nH]c2ccccc12)c1n[nH]c(=S)n1-c1ccc([N+](=O)[O-])cc1`: the growth was 106%.

As to `O=[N+]([O-])c1c(S(=O)(=O)O)cc2cc(S(=O)(=O)O)ccc2c1[N+](=O)[O-]`, the growth was 111%.

For `COc1cc(C(=O)c2cc(C)c3[nH]c4ccc(C)cc4c3c2C)cc(OC)c1OC`, the growth is -20.1% (active).

For the molecule `CCN1Cc2c(/C=C/c3ccccc3)nc3ccc(OC)cc3c2N(c2cccc(Cl)c2)C1`, the growth was 48.3%.

Regarding `COc1cc2c(c(O)c1Cl)C(=O)c1c(O)cc(C[C@H](C)O)cc1[C@H]2[C@H]1c2cc(C[C@H](C)O)cc(O)c2C(=O)c2c1cc(OC)c(Cl)c2O`, the growth is -14.6% (active).

As for `COc1cccc(-c2cc(-c3cc4ccccc4oc3=O)nc(N)n2)c1`, the growth is 92.7%.

Regarding `COc1ccc(-c2cc(-c3ccc(Nc4nc(Nc5ccccc5)nc(Nc5ccc(Cl)cc5)n4)cc3)nc(N)n2)cc1`, the growth is 87.4%.

`COc1cc(C2C(C#N)=C(N)OC3=C2C(=O)c2ccccc2C3=O)cc(OC)c1OC` (stereo not given): the growth is 42.4%.

Regarding `CN1CCCN(C(c2ccccc2)c2ccc(Cl)cc2)CC1` (stereo not given), the growth is 83.1%.

With `Cc1cc(NC(=O)c2ccc(C)c(Nc3nccc(-c4cccnc4)n3)c2)cc(-n2cnc(C)c2)c1`, the growth was -18.1% (active).

Turning to `CCC(C)[C@H]1O[C@]2(CC[C@@H]1C)C[C@@H]1C[C@@H](C/C=C(\C)[C@@H](OC3C[C@H](OC)C(O[C@H]4C[C@H](OC)[C@@H](O)[C@H](C)O4)[C@H](C)O3)[C@@H](C)/C=C/C=C3\CO[C@@H]4[C@H](O)C(C)=C[C@@H](C(=O)O1)[C@]34O)O2` (stereo not given in full), the growth is 10.5%.

Consider `Oc1ccccc1-c1nc2c3ccccc3c3ccccc3c2o1`, for which the growth is 83%.

`CCN(CC)CC(=O)Nc1cccc(C(=O)OC(C)C)c1`: the growth was 115%.

In the case of `c1ccc(/C(=N\N=C(/c2ccccc2)c2cccs2)c2cccs2)cc1`, the growth was 105%.

`O=[N+]([O-])c1ccc(Oc2ccccc2)cc1`: the growth is 103% and 113%.

Take `CC(=S)Nc1ccccc1`: the growth is 103%.

Consider `Cn1cc(C=O)c2ccccc21`, for which the growth was 100%.

For `CCCCCCCCCCC(C(O)c1ccccc1)N1CCCCC1` (stereo not given), the growth was -21.9% (active).

Consider `Nc1cccc(S(=O)(=O)c2cccc(N)c2)c1`, for which the growth is 119%.

Take `COc1ccc(/C=N/Nc2c3ccccc3nc3ccccc23)cc1`: the growth was 73.7%.

With `COc1cc(C(=O)/C=C/c2cccnc2Nc2ccccc2)cc(OC)c1OC`, the growth is -93.8% (active).

On to `O=C(CCc1nnc2sc(-c3ccccc3)nn12)c1nc2ccccc2[nH]1`, for which the growth was 87.3%.

Turning to `CCN1C(=O)N(CC)C2SC(N/N=C/c3ccccc3F)=NC21` (stereo not given), the growth is 40.4%.

Regarding `C[C@H]1[C@H]2[C@H]3CC[C@@H]4[C@@]5(C)CC[C@H](O)C(C)(C)[C@@H]5CC[C@@]4(C)[C@]3(C)CC[C@]23CO[C@]1(C)[C@@H](C(=O)/C=C\c1ccco1)C3`, the growth was 19.3%.

In the case of `COCCOc1ccc2ncc(C#Cc3cncc(C(=O)Nc4ccc(CN5CCN(C)CC5)c(C(F)(F)F)c4)c3)n2n1`, the growth is 7.9% (active).
